# Source: PubChem BioAssay (NCI)
# Compounds without any hit were thinned out: in the full panel of roughly 79,000, 15% have a hit. Values without a mark were called inactive. Calls of active or inactive are those of the source. No stated cut-off is given here; in the data, active means growth inhibition above about 70%; inactive means the rest.
# Key:
# [1] = NCI Yeast Anticancer Drug Screen. Data for the wt1 strain (AID 149);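 further: 0% = growth of vehicle-treated wt1 cultures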; conditions: S. cerevisiae wt1 strain (SPY 50644) growth inhibition, hits give high values
# Outline: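 Compounds are added to wt1 yeast cultures. Growth is then measured. Inhibition is expressed relative to vehicle-treated controls.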
# [2] = NCI Yeast Anticancer Drug Screen. Data for the rad50EPP+ strain (AID 151);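 further: 0% = growth of vehicle-treated control cultures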; conditions: S. cerevisiae rad50 mutant strain, hits give high values
# Outline: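 Yeast strain carrying rad50 alteration (rad50EPP+) exposed to compounds; growth inhibition measured relative to vehicle-treated controls.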
# [3] = NCI Yeast Anticancer Drug Screen. Data for the mgt1 strain (AID 153); conditions: S. cerevisiae mgt1 mutant growth inhibition, hits give high values
# Outline: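 Yeast mgt1 strain (DNA repair/cell-cycle alteration panel) exposed to compounds; growth inhibition measured relative to vehicle-treated controls.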
# [4] = NCI Yeast Anticancer Drug Screen. Data for the rad50 strain (AID 155);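 further: 0% = growth of vehicle-only cultures of the same strain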; conditions: S. cerevisiae rad50 strain growth inhibition, hits give high values
# Outline: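 Inhibition values express reduced yeast growth in compound-treated cultures relative to vehicle-treated controls.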
# [5] = NCI Yeast Anticancer Drug Screen. Data for the mec2-1 strain (AID 157); conditions: S. cerevisiae mec2-1 strain, hits give high values
# Outline: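 mec2-1 yeast strain, carrying an alteration in DNA damage repair or cell cycle control, was exposed to compounds; growth inhibition was measured relative to vehicle-treated controls.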
# [6] = NCI Yeast Anticancer Drug Screen. Data for the rad14 strain (AID 159);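 further: 0% = growth of vehicle-treated control cultures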; conditions: S. cerevisiae rad14 strain growth inhibition, hits give high values
# Outline: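 A mutant yeast strain defective in DNA damage repair is treated with compound; inhibition of its growth is scored against untreated, vehicle-exposed cultures.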
# [7] = NCI Yeast Anticancer Drug Screen. Data for the sgs1 mgt1 strain (AID 161);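 further: 0% = growth of cultures given vehicle only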; conditions: S. cerevisiae sgs1 mgt1 strain, hits give high values
# Outline: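 Growth of a repair-deficient yeast mutant was monitored after compound treatment and expressed as inhibition relative to vehicle-treated cultures.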
# [8] = NCI Yeast Anticancer Drug Screen. Data for the CLN2oe strain (AID 163);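 further: 0% = growth of vehicle-only control cultures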; conditions: S. cerevisiae CLN2oe strain, hits give high values
# Outline: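 Yeast cells carrying a defined cell-cycle control alteration were exposed to test compounds. Growth inhibition was scored against vehicle-treated control cultures.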
# [9] = NCI Yeast Anticancer Drug Screen. Data for the cln2 rad14 strain (AID 165);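 further: 0% = growth equal to vehicle treated cultures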; conditions: S. cerevisiae cln2 rad14 strain, hits give high values
# Outline: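 Yeast carrying cln2 and rad14 alterations (cell cycle control and DNA damage repair) were exposed to compounds. Growth inhibition was measured against vehicle-treated controls.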
# [10] = NCI Yeast Anticancer Drug Screen. Data for the bub3 strain (AID 167); conditions: S. cerevisiae bub3 mutant strain, hits give high values
# Outline: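 Steps: expose the mutant yeast strain to compound; grow alongside vehicle-treated cultures; measure growth; express inhibition against the vehicle cultures.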
# [11] = NCI Yeast Anticancer Drug Screen. Data for the wt2 strain (AID 169);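 further: 0% = growth of vehicle-treated yeast cultures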; conditions: S. cerevisiae wt2 strain growth inhibition, hits give high values
# Outline: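 Yeast cells were exposed to test compounds, and growth inhibition was measured relative to vehicle-treated controls.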
# [12] = NCI Yeast Anticancer Drug Screen. Data for the mlh1 strain (AID 171);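 further: 0% = growth of vehicle-treated control cultures of the same strain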; conditions: S. cerevisiae mlh1 strain growth inhibition, hits give high values
# Outline: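 Yeast carrying a defined genetic alteration in DNA damage repair or cell cycle control were exposed to test compounds. Growth inhibition was measured relative to vehicle-treated controls.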
# [13] = NCI Yeast Anticancer Drug Screen. Data for the sgs1 strain (AID 173);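 further: 0% = growth of vehicle-only control cultures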; conditions: S. cerevisiae sgs1 mutant, hits give high values
# Outline: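 Yeast mutant strains carrying defined defects in DNA damage repair or cell cycle control were exposed to test compounds. Growth inhibition was scored against vehicle-treated controls.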
# [14] = NCI Yeast Anticancer Drug Screen. Data for the rad18 strain (AID 177); conditions: S. cerevisiae rad18 mutant growth inhibition, hits give high values
# Outline: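 Yeast carrying a defined DNA damage repair alteration were exposed to compounds. Growth inhibition was expressed relative to vehicle-treated controls.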
# [15] = NCI Yeast Anticancer Drug Screen. Data for the mlh1 rad18 strain (AID 175); conditions: S. cerevisiae mlh1 rad18 strain growth inhibition, hits give high values
# Outline: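 Growth inhibition of the yeast strain was measured after compound exposure and expressed relative to vehicle-treated controls. The strain carries defined defects in DNA damage repair.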
# [16] = at 5.0 µM (retest, dose inferred, filed as 0.5)
# [17] = at 50.0 µM (retest, dose inferred, filed as 5.0)
smiles,measurement,setting,value
COc1cc(C(C)C(C(=O)O)C(=O)C(=O)O)cc(OC)c1OC (stereo not drawn),growth inhibition,[1]; at 1.2 µM,0%
same,growth inhibition,[1]; at 3.7 µM,2%
same,growth inhibition,[1]; at 11.0 µM,3%
same,growth inhibition,[1]; at 33.0 µM,4%
same,growth inhibition,[1]; at 100.0 µM,5%
same,growth inhibition,[2]; at 1.2 µM,-3%
same,growth inhibition,[2]; at 3.7 µM,-7%
same,growth inhibition,[2]; at 11.0 µM,-4%
same,growth inhibition,[2]; at 33.0 µM,-8%
same,growth inhibition,[2]; at 100.0 µM,1%
same,growth inhibition,[3]; at 1.2 µM,1%
same,growth inhibition,[3]; at 3.7 µM,2%
same,growth inhibition,[3]; at 11.0 µM,2%
same,growth inhibition,[3]; at 33.0 µM,1%
same,growth inhibition,[3]; at 100.0 µM,21%
same,growth inhibition,[4]; at 1.2 µM,3%
same,growth inhibition,[4]; at 3.7 µM,3%
same,growth inhibition,[4]; [16],-41%
same,growth inhibition,[4]; at 11.0 µM,4%
same,growth inhibition,[4]; at 33.0 µM,5%
same,growth inhibition,[4]; [17],-9%
same,growth inhibition,[4]; at 50.0 µM,0.85%
same,growth inhibition,[4]; at 100.0 µM,4%
same,growth inhibition,[5]; at 1.2 µM,-5%
same,growth inhibition,[5]; at 3.7 µM,-3%
same,growth inhibition,[5]; [16],7%
same,growth inhibition,[5]; at 11.0 µM,-3%
same,growth inhibition,[5]; at 33.0 µM,-2%
same,growth inhibition,[5]; [17],-4%
same,growth inhibition,[5]; at 50.0 µM,9.9%
same,growth inhibition,[5]; at 100.0 µM,0%
same,growth inhibition,[6]; at 1.2 µM,-1%
same,growth inhibition,[6]; at 3.7 µM,-2%
same,growth inhibition,[6]; at 11.0 µM,2%
same,growth inhibition,[6]; at 33.0 µM,3%
same,growth inhibition,[6]; at 100.0 µM,5%
same,growth inhibition,[7]; [16],-5%
same,growth inhibition,[7]; [17],2%
same,growth inhibition,[7]; at 50.0 µM,-3.75%
same,growth inhibition,[8]; at 1.2 µM,2%
same,growth inhibition,[8]; at 3.7 µM,5%
same,growth inhibition,[8]; at 11.0 µM,4%
same,growth inhibition,[8]; at 33.0 µM,5%
same,growth inhibition,[8]; at 100.0 µM,7%
same,growth inhibition,[9]; [16],10%
same,growth inhibition,[9]; [17],76% (active)
same,growth inhibition,[9]; at 50.0 µM,-22.4%
same,growth inhibition,[10]; at 1.2 µM,1%
same,growth inhibition,[10]; at 3.7 µM,-1%
same,growth inhibition,[10]; [16],4%
same,growth inhibition,[10]; at 11.0 µM,-6%
same,growth inhibition,[10]; at 33.0 µM,-3%
same,growth inhibition,[10]; [17],11%
same,growth inhibition,[10]; at 50.0 µM,44.6%
same,growth inhibition,[10]; at 100.0 µM,-2%
same,growth inhibition,[11]; at 1.2 µM,1%
same,growth inhibition,[11]; at 3.7 µM,0%
same,growth inhibition,[11]; at 11.0 µM,2%
same,growth inhibition,[11]; at 33.0 µM,-1%
same,growth inhibition,[11]; at 100.0 µM,2%
same,growth inhibition,[12]; at 1.2 µM,0%
same,growth inhibition,[12]; at 3.7 µM,0%
same,growth inhibition,[12]; at 11.0 µM,2%
same,growth inhibition,[12]; at 33.0 µM,3%
same,growth inhibition,[12]; at 100.0 µM,6%
same,growth inhibition,[13]; at 1.2 µM,-1%
same,growth inhibition,[13]; at 3.7 µM,-1%
same,growth inhibition,[13]; at 11.0 µM,0%
same,growth inhibition,[13]; at 33.0 µM,2%
same,growth inhibition,[13]; at 100.0 µM,6%
same,growth inhibition,[14]; at 1.2 µM,-5%
same,growth inhibition,[14]; at 3.7 µM,-2%
same,growth inhibition,[14]; at 11.0 µM,-4%
same,growth inhibition,[14]; at 33.0 µM,1%
same,growth inhibition,[14]; at 100.0 µM,9%
CCCC#CCOC(=O)c1cc([N+](=O)[O-])cc([N+](=O)[O-])c1,growth inhibition,[1]; at 1.2 µM,-4%
same,growth inhibition,[1]; at 3.7 µM,22%
same,growth inhibition,[1]; at 11.0 µM,99% (active)
same,growth inhibition,[1]; at 33.0 µM,99% (active)
same,growth inhibition,[1]; at 100.0 µM,99% (active)
same,growth inhibition,[2]; at 1.2 µM,22%
same,growth inhibition,[2]; at 3.7 µM,92% (active)
same,growth inhibition,[2]; at 11.0 µM,99% (active)
same,growth inhibition,[2]; at 33.0 µM,99% (active)
same,growth inhibition,[2]; at 100.0 µM,99% (active)
same,growth inhibition,[3]; at 1.2 µM,-5%
same,growth inhibition,[3]; at 3.7 µM,86% (active)
same,growth inhibition,[3]; at 11.0 µM,99% (active)
same,growth inhibition,[3]; at 33.0 µM,99% (active)
same,growth inhibition,[3]; at 100.0 µM,99% (active)
same,growth inhibition,[4]; at 1.2 µM,2%
same,growth inhibition,[4]; at 3.7 µM,67%
same,growth inhibition,[4]; [16],88% (active)
same,growth inhibition,[4]; at 11.0 µM,98% (active)
same,growth inhibition,[4]; at 33.0 µM,98% (active)
same,growth inhibition,[4]; [17],99% (active)
same,growth inhibition,[4]; at 50.0 µM,99.5% (active)
same,growth inhibition,[4]; at 100.0 µM,99% (active)
same,growth inhibition,[5]; at 1.2 µM,-2%
same,growth inhibition,[5]; at 3.7 µM,33%
same,growth inhibition,[5]; [16],99% (active)
same,growth inhibition,[5]; at 11.0 µM,99% (active)
same,growth inhibition,[5]; at 33.0 µM,99% (active)
same,growth inhibition,[5]; [17],100% (active)
same,growth inhibition,[5]; at 50.0 µM,99.7% (active)
same,growth inhibition,[5]; at 100.0 µM,99% (active)
same,growth inhibition,[6]; at 1.2 µM,0%
same,growth inhibition,[6]; at 3.7 µM,28%
same,growth inhibition,[6]; at 11.0 µM,98% (active)
same,growth inhibition,[6]; at 33.0 µM,99% (active)
same,growth inhibition,[6]; at 100.0 µM,99% (active)
same,growth inhibition,[7]; [16],97% (active)
same,growth inhibition,[7]; [17],100% (active)
same,growth inhibition,[7]; at 50.0 µM,99.7% (active)
same,growth inhibition,[8]; at 1.2 µM,-2%
same,growth inhibition,[8]; at 3.7 µM,11%
same,growth inhibition,[8]; at 11.0 µM,99% (active)
same,growth inhibition,[8]; at 33.0 µM,99% (active)
same,growth inhibition,[8]; at 100.0 µM,99% (active)
same,growth inhibition,[9]; [16],23%
same,growth inhibition,[9]; [17],99% (active)
same,growth inhibition,[9]; at 50.0 µM,99.5% (active)
same,growth inhibition,[10]; at 1.2 µM,-9%
same,growth inhibition,[10]; at 3.7 µM,4%
same,growth inhibition,[10]; [16],86% (active)
same,growth inhibition,[10]; at 11.0 µM,98% (active)
same,growth inhibition,[10]; at 33.0 µM,98% (active)
same,growth inhibition,[10]; [17],99% (active)
same,growth inhibition,[10]; at 50.0 µM,99.8% (active)
same,growth inhibition,[10]; at 100.0 µM,99% (active)
same,growth inhibition,[12]; at 1.2 µM,1%
same,growth inhibition,[12]; at 3.7 µM,30%
same,growth inhibition,[12]; at 11.0 µM,99% (active)
same,growth inhibition,[12]; at 33.0 µM,99% (active)
same,growth inhibition,[12]; at 100.0 µM,99% (active)
same,growth inhibition,[13]; at 1.2 µM,4%
same,growth inhibition,[13]; at 3.7 µM,97% (active)
same,growth inhibition,[13]; at 11.0 µM,99% (active)
same,growth inhibition,[13]; at 33.0 µM,99% (active)
same,growth inhibition,[13]; at 100.0 µM,99% (active)
same,growth inhibition,[15]; [16],97% (active)
same,growth inhibition,[15]; [17],100% (active)
same,growth inhibition,[15]; at 50.0 µM,99.5% (active)
same,growth inhibition,[14]; at 1.2 µM,4%
same,growth inhibition,[14]; at 3.7 µM,81% (active)
same,growth inhibition,[14]; at 11.0 µM,99% (active)
same,growth inhibition,[14]; at 33.0 µM,99% (active)
same,growth inhibition,[14]; at 100.0 µM,99% (active)
